These results are taken from PubChem BioAssay.

Assay [1] is described as follows: A549 cell viability effects, profiling panel, calcein-AM fluorescence, 48 h, basal (AID 1162). Further: test concentration not given here. Particulars: higher = more signal.
The nature of assay [2]: adipocyte viability effects, profiling panel, cell-based, 3T3-L1 adipocytes, calcein-AM fluorescence, 48 h, basal (AID 1163). Further: test concentration not given here. Particulars: 3T3-L1 adipocytes viability, higher = more signal.
The nature of assay [3]: HepG2 cell viability effects, profiling panel, calcein-AM fluorescence, 48 h, basal (AID 1164). Further: test concentration not given here. Conditions: higher = more signal.
A short description of assay [4]: MM1S cell viability effects, profiling panel, calcein-AM fluorescence, 48 h, basal (AID 1165).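 Further: viability of MM1S multiple myeloma cells under basal unstimulated conditions; test concentration not given here.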 Particulars: higher = more signal.
Assay [5] can be described thus: basal RPMI8226 viability, no added stimulus, profiling panel, cell-based, calcein-AM fluorescence, 48 h, PK04 Diversity Set (AID 1166).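 Further: cells grown under basal conditions without added stimulus; test concentration not given here.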 Conditions: RPMI8226 myeloma viability, higher = more signal.
Assay [6] in a line: basal HepG2 mitochondrial membrane potential changes, profiling panel, cell-based, JC-1 fluorescence, 24 h, 100 nL compound (AID 1167). Further: test concentration not given here. Particulars: higher = more signal.
A short description of assay [7]: basal 3T3-L1 adipocyte mitochondrial potential changes, profiling panel, cell-based, JC-1 fluorescence, 3T3-L1 adipocytes, 24 h, 100 nL compound (AID 1168). Further: test concentration not given here. Particulars: JC-1 mitochondrial fluorescence, higher = more signal, called active from +8 up or from −8 down.
Assay [8] in a line: basal RPMI8226 mitochondrial membrane potential changes, profiling panel, cell-based, JC-1 fluorescence, 24 h, 100 nL compound (AID 1169). Further: test concentration not given here. Conditions: RPMI8226 myeloma, JC-1 mitochondrial potential fluorescence, higher = more signal.
Assay [9] in a line: basal MM1S mitochondrial membrane potential changes, profiling panel, cell-based, JC-1 fluorescence, 24 h, 100 nL compound (AID 1170). Further: test concentration not given here. Particulars: higher = more signal.
The nature of assay [10]: A549 lung cancer cell viability effects, profiling panel, resazurin fluorescence, 24 h, PK04 Diversity Set (AID 1171). Further: test concentration not given here. Particulars: higher = more signal, called active from +8 up or from −8 down. Background: The colour change of resazurin is a common sign of viable cells or microbes.
A short description of assay [11]: HepG2 liver cancer cell viability effects, profiling panel, resazurin fluorescence, 24 h, PK04 Diversity Set (AID 1172). Further: test concentration not given here. Particulars: higher = more signal.
Assay [12] can be described thus: basal S. cerevisiae growth modulation, no modifier, primary screen, OD600, strain BY4716, 24 h, basal condition (AID 1173). Conditions: OD600, 24 h, higher = more signal, called active from +8 up or from −8 down.
Assay [13] can be described thus: MM1S myeloma cell viability, profiling panel, resazurin fluorescence, basal, 24 h, PK04 Diversity Set (AID 1174).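 Further: MM1S multiple myeloma cell line; test concentration not given here.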 Particulars: higher = more signal, called active from +8 up or from −8 down.
In assay [14] the target is Dihydroorotate dehydrogenase (quinone), mitochondrial (Plasmodium falciparum (isolate 3D7)) (UniProt Q08210). Put plainly: PfDHODH enzyme inhibitors, primary screen, biochemical, C-terminal His tag, absorbance 600 nm (AID 1175).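 Further: recombinant parasite enzyme with a five histidine tag at its C terminus; test concentration not given here.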 Conditions: DCIP absorbance 600 nm, higher = more signal, called active from +8 up or from −8 down.
The nature of assay [15]: P. aeruginosa biofilm formation inhibitors, primary screen, strain PAO1, LB-PBS medium, absorbance 600 nm (AID 1176). Further: test concentration not given here. Conditions: P. aeruginosa PAO1 growth/biofilm, A600, 12 h; higher = more signal.
Assay [16] is described as follows: S. cerevisiae RM11-1a growth modifiers, primary screen, strain RM11-1a, OD600, basal, 24 h (AID 1177).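 Further: cultures grown under basal conditions with no added stressor; test concentration not given here.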 Particulars: OD600, 24 h, higher = more signal, called active from +8 up or from −8 down.
The nature of assay [17]: E. coli acrAB mutant growth effects, primary screen, E. coli filamentation inducers, strain DRC39, OD650, 24 h (AID 1178).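 Further: growth measured as culture turbidity by optical density at 650 nm; test concentration not given here.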 Particulars: higher = more signal, called active from +8 up or from −8 down.
A short description of assay [18]: E. coli acrAB mutant growth effects, primary screen, E. coli filamentation inducers, strain DRC39, OD650, 48 h (AID 1179).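 Further: screen aims at cell division blockers that make cells filament.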 Conditions: E. coli DRC39 delta-acrAB growth, higher = more signal, called active from +8 up or from −8 down.
The nature of assay [19]: RPMI8226 myeloma cell viability, profiling panel, resazurin fluorescence, basal, 24 h, PK04 Diversity Set (AID 1180).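 Further: RPMI8826 multiple myeloma cell line at 5000 cells per well; test concentration not given here.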 Particulars: higher = more signal.
Assay [20] has as its target E3 ubiquitin-protein ligase XIAP (Homo sapiens) (UniProt P98170). Put plainly: XIAP binders, primary screen, biophysical, small-molecule microarray, fluorescence 635 nm (AID 1181).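 Further: score merges 667 nm emission and signal to noise over triplicate slides.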 Conditions: small-molecule microarray binding, higher = more signal.

Active and inactive are the calls of the source. Unless noted, how the calls were made is not given here.

Chain of Dihydroorotate dehydrogenase (quinone), mitochondrial (Plasmodium falciparum (isolate 3D7)) (Q08210 whole entry, looked up): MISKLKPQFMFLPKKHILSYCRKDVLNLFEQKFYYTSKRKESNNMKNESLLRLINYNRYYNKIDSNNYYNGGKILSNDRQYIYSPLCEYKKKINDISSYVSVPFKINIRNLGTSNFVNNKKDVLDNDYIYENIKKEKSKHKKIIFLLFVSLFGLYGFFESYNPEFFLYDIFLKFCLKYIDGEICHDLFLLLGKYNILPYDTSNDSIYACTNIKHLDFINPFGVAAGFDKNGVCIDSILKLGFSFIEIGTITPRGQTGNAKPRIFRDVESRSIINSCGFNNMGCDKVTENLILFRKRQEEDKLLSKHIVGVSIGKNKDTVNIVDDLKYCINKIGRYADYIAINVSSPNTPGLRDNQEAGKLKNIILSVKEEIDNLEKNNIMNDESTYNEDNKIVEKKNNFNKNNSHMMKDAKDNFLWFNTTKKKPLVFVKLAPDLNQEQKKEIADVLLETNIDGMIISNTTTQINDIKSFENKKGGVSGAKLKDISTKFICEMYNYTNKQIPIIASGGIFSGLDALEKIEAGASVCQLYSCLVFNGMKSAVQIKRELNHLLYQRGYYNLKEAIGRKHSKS
Chain of E3 ubiquitin-protein ligase XIAP (Homo sapiens) (P98170 whole entry, looked up): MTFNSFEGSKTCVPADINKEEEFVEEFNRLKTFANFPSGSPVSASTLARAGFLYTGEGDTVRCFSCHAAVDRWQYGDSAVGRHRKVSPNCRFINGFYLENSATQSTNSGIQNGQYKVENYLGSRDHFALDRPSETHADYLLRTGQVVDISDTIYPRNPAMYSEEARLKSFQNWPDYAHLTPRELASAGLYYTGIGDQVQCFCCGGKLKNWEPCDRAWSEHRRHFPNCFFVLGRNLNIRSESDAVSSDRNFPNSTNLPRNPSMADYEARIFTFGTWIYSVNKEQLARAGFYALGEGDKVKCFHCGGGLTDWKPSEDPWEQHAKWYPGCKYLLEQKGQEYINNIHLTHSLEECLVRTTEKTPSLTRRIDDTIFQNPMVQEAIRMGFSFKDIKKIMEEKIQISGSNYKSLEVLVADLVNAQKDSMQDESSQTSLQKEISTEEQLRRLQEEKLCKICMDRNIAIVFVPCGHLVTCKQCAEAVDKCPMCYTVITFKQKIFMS

As for `CO[C@H]1O[C@H](CO)[C@@H](OC(=O)Nc2ccccc2)[C@H](OC(=O)c2cc3ccccc3[nH]2)[C@H]1OC(=O)c1cc2ccccc2[nH]1`, the z-score was -0.14 in assay [1]; 0.544 in assay [2]; 0.131 in assay [3]; -0.294 in assay [4]; -0.939 in [5]; 1.12 in assay [6]. For the same compound, the z-score was 2.46 (inactive) in assay [7]; -0.766 in assay [8]; -0.61 in [9]; -2.51 (inactive) in assay [10]; -1.09 in [11]; -0.388 (inactive) in assay [12]. Further, the z-score is -1.59 (inactive) in assay [13]; 0.125 (inactive) in [15]; -0.643 (inactive) in assay [16]; 1.54 (inactive) in [17]; 1.45 (inactive) in assay [18]; -1.64 in assay [19]. For the same compound, the composite z-score in [14] is -0.49 (inactive); in assay [20], 0.246.
With `CO[C@H]1O[C@H](CO)[C@@H](OC(=O)Nc2ccc(Br)cc2)[C@@H]2OC(=O)[C@@H](Cc3ccccc3)C/C=C/C[C@H](Cc3ccccc3)C(=O)O[C@@H]12`, the z-score is 0.468 in assay [1]; 0.424 in assay [2]; -1.35 in [3]; -1.41 in assay [4]; -3.32 in assay [5]; 0.125 in assay [6]. For the same compound, the z-score is 2.12 (inactive) in assay [7]; -1.19 in assay [8]; -0.241 in [9]; -3.17 (inactive) in assay [10]; -1.2 in assay [11]; -0.0671 (inactive) in assay [12]. For the same compound, the z-score in [13] is -3.25 (inactive); in assay [15], 0.193 (inactive); in [16], 1.59 (inactive); in assay [17], 0.547 (inactive); in assay [18], 0.347 (inactive); in assay [19], -4.07. The composite z-score in assay [14] is -1.25 (inactive); in assay [20] it was 0.289.
Consider `COC(=O)C1=CC(CCCO)=CC(c2ccc(CN3CCCC3)cc2)N(Cc2cccc(OC(F)(F)F)c2)C=C1C(=O)OC` (stereo not given), for which the z-score is 0.589 in [1]; -0.0684 in assay [2]; 1.34 in assay [3]; 1.04 in assay [4]; -0.413 in assay [5]; 3.57 in assay [6]. Also, the z-score in assay [7] was 0.395 (inactive); in assay [8], 0.121; in [9], 0.593; in [10] it was -1.16 (inactive); in [11], -0.721; in assay [12], -1.54 (inactive). The z-score in [13] was -0.728 (inactive); in assay [15], -0.407 (inactive); in assay [16], -0.287 (inactive); in assay [17], 0.509 (inactive); in assay [18] it was 0.701 (inactive); in assay [19] it was -0.529. Also, the composite z-score in assay [14] is -2.65 (inactive); in [20], 0.166.
Turning to `CC1CC/C=C\[C@H]2OC34C=CCN(c5ccc(Cl)cc5)C(=O)[C@H]3N(C(C)CO)C(=O)[C@]4(C)C2C(=O)O1` (stereo not given in full), the z-score in assay [1] is 0.924; in [2], -0.761; in assay [3], 1.24; in assay [4], 1.31; in assay [5] it was 0.37; in assay [6], 0.807. Moreover, the z-score was -0.29 (inactive) in assay [7]; -0.0845 in [8]; -0.723 in assay [9]; 0.0378 (inactive) in [10]; 0.66 in assay [11]; -0.876 (inactive) in assay [12]. Moreover, the z-score is 0.535 (inactive) in [13]; -0.428 (inactive) in [15]; 0.33 (inactive) in assay [16]; 1.31 (inactive) in assay [17]; 1.48 (inactive) in [18]; 0.555 in assay [19]. The composite z-score in assay [14] was 0.291 (inactive); in [20], 0.3.
Turning to `CN(C)C(=O)[C@]1(CCC(=O)OC(C)(C)C)N=C(c2ccc(OCCCO)cc2)O[C@@H]1c1ccccc1CN=[N+]=[N-]`, the z-score in [1] was -0.307; in assay [2], 0.911; in assay [3], 0.697; in assay [4], 0.545; in [5], 0.259; in assay [6], 1.74. Further, the z-score in assay [7] was -0.682 (inactive); in assay [8] it was 0.124; in assay [9] it was -0.412; in [10], 0.669 (inactive); in assay [11] it was 1.52; in assay [12], -0.756 (inactive). Also, the z-score was 0.136 (inactive) in assay [13]; -0.36 (inactive) in [15]; -0.0274 (inactive) in [16]; 0.0547 (inactive) in [17]; -0.0727 (inactive) in assay [18]; 0.471 in [19]. Moreover, the composite z-score in assay [14] is -0.369 (inactive); in assay [20], -0.0501.
For `CCCCN1CC=CC23O[C@@H]4/C=C\CCCOC(=O)C4[C@H]2C(=O)N(CCO)[C@@H]3C1=O` (stereo not given in full), the z-score in assay [1] was -0.129; in [2], 1.63; in assay [3], -0.0509; in assay [4] it was 1.04; in [5], -0.711; in [6], -0.415. The z-score is 0.0794 (inactive) in assay [7]; 0.378 in [8]; 1.39 in assay [9]; -0.688 (inactive) in assay [10]; -1.03 in [11]; 0.291 (inactive) in [12]. Besides, the z-score is 0.294 (inactive) in [13]; -0.221 (inactive) in [15]; 0.507 (inactive) in assay [16]; -0.088 (inactive) in assay [17]; -0.389 (inactive) in assay [18]; 0.0725 in [19]. The values for the composite z-score in assay [14] and in assay [20] were 0.538 (inactive) and 0.0537, respectively.
In the case of `C=CCC(OC(C)=O)[C@@H]1[C@@H](N(Cc2cccc3ccccc23)C(=O)Cc2ccc(F)cc2)c2cc(OCCCO)ccc2N1C(=O)c1ccc2ccccc2c1` (stereo not given in full), the z-score in assay [1] was 0.937; in assay [2] it was 1; in assay [3], 0.975; in [4], -0.222; in assay [5], -0.754; in [6], 2.9. Moreover, the z-score was -0.249 (inactive) in [7]; -0.774 in assay [8]; -0.45 in assay [9]; 1.25 (inactive) in assay [10]; 0.921 in [11]; 0.274 (inactive) in [12]. The z-score was 0.697 (inactive) in [13]; -0.0057 (inactive) in assay [15]; 0.036 (inactive) in [16]; 0.655 (inactive) in assay [17]; 0.83 (inactive) in assay [18]; 0.276 in assay [19]. Also, the composite z-score is 0.339 (inactive) in [14] and 0.34 in assay [20].
Turning to `CCCCCN1CC=CC23O[C@@H]4C=CCCOC(=O)C4[C@H]2C(=O)N(CCCCCCO)[C@@H]3C1=O` (stereo not given in full), the z-score in assay [1] is -0.182; in assay [2], -0.131; in assay [3], 0.28; in assay [4], 0.762; in [5] it was 0.494; in assay [6], 0.306. In addition, the z-score in [7] is 0.737 (inactive); in assay [8], 0.548; in assay [9] it was -0.823; in assay [10] it was 0.229 (inactive); in assay [11] it was 0.678; in assay [12], 0.605 (inactive). In addition, the z-score is 0.0267 (inactive) in assay [13]; 0.55 (inactive) in assay [15]; 0.543 (inactive) in assay [16]; 0.649 (inactive) in [17]; 0.567 (inactive) in assay [18]; 0.424 in assay [19]. Besides, the composite z-score in assay [14] was 0.401 (inactive); in [20] it was 0.0702.
As for `CN1C2C=C(CCCO)C(C3C(=O)N(C(N)=O)C(=O)C32)C1C1CC1` (stereo not given), the z-score in assay [1] was 0.0701; in assay [2], -0.0683; in assay [3], 0.592; in assay [4], 0.0641; in [5], -0.952; in [6], -0.486. Besides, the z-score in [7] is 0.0295 (inactive); in assay [8], 0.192; in assay [9], 0.238; in [10], -0.513 (inactive); in assay [11] it was -0.444; in assay [12], 0.796 (inactive). The z-score in [13] was -0.179 (inactive); in assay [15] it was -0.341 (inactive); in [16], -0.18 (inactive); in assay [17], -0.686 (inactive); in [18], -0.743 (inactive); in assay [19], -0.761. The composite z-score in [14] was -0.884 (inactive); in assay [20], 0.0361.
